# Rows were chosen to be rich in hits. Some 9.2% of all compounds tested hit in one or more screens of this group.
# HTT aggregate = qHTS Multiplex Assay to Identify Dual Action Probes in a Cell Model of Huntington: Aggregate Formation (GFP). PC12 HttQ103-GFP aggregates, Acumen cytometry, 40 h. Potency, µM (highest dose often 46.1 µM), most hits filed as inhibitors. actives 1.1% (n = 220,000); active = well fitted curve in the direction sought with a large enough effect; inconclusive = small, poorly fitted or top-dose-only effect, or another doubt; inactive = no such curve, though single readings can be large; an effect the other way counts as inactive or inconclusive; note: nearly all actives have a fitted effect of over 60% in size
#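 Read-out: GFP aggregate count by laser scanning cytometer (488 nm excitation, 500-530 nm emission, 1–25 µm objects >6 SD above background). Cells: PC12, inducible HTTex1-Q103-GFP, 100 nM tebufenozide; compounds titrated.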
# ALDH1A1 block = qHTS Assay for Inhibitors of Aldehyde Dehydrogenase 1 (ALDH1A1) | Purified ALDH1A1, NADH fluorescence, propionaldehyde substrate | Potency, µM (titrated, usually from 75.3 µM), most hits filed as inhibitors | actives 7.3% (n = 220,000) | AID 1030, 2008
# JMJD2E inh = qHTS Assay for Inhibitors of Human Jumonji Domain Containing 2E (JMJD2E); Lysine-specific demethylase 4E (Homo sapiens), B2RXH2; JMJD2E catalytic domain, FDH-coupled NADH fluorescence (FDH is formaldehyde dehydrogenase); Potency, µM (highest dose often 57.1 µM), hits mostly inhibitors; actives 1.6% (n = 230,000); note: nearly all actives have a fitted effect of over 50% in size
# Target sequence (B2RXH2 1-337 limits assumed): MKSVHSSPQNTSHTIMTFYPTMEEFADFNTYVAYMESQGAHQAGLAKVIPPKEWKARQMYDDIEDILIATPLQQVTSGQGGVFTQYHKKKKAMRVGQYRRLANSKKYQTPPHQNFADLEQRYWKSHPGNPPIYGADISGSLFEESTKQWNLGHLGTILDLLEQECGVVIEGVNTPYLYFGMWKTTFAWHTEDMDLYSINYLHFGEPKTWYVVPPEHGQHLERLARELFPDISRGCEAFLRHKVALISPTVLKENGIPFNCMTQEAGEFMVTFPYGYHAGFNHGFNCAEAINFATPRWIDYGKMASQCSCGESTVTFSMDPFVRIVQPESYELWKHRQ
# HTT ATP protect = qHTS Multiplex Assay to Identify Dual Action Probes in a Cell Model of Huntington: Cytoprotection (ATP) | Potency, µM (doses to about 56.4 µM), most hits filed as activators | PC12 HTT-Q103 induced, cytoprotection, ATP luminescence, 40 h | actives 0.14% (n = 230,000); active = well fitted curve in the direction sought with a large enough effect; inconclusive = small, poorly fitted or top-dose-only effect, or another doubt; inactive = no such curve, though single readings can be large; an effect the other way counts as inactive or inconclusive; note: nearly all actives have a fitted effect of over 45% in size
#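 Rat PC12, Q103 Htt exon1-GFP fusion, ecdysone promoter; tebufenozide inducer 100 nM final; compound titration; qHTS, 1500 cells/well; ATPlite luminescent read.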
# HPGD inh = qHTS Assay for Inhibitors of HPGD (15-Hydroxyprostaglandin Dehydrogenase); Potency, µM, most hits filed as inhibitors; purified HPGD, NADH fluorescence kinetic, PGE2 substrate; actives 4.3% (n = 150,000)
#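 NADH formation kinetics: reaction with 30 uM PGE2 and 1 mM NAD+ (final), 20 nM enzyme, Tris-HCl pH 8 with Tween 20, after 15 min compound preincubation at room temperature. Fluorescence change, last versus first of five reads.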
# LMNA splice mod = qHTS Assay for Modulators of Lamin A Splicing. HeLa LMNA splicing GFP/RFP minigene ratio, 48 h. Potency, µM (top dose mostly 46.1 µM), most hits filed as inhibitors. actives 0.01% (n = 200,000); active = well fitted inhibition curve with a large enough effect in the signal ratio, with a control signal flat, not every such curve was filed as active; inconclusive = small, poorly fitted or top-dose-only effect, or effect the other way, or a change in a side signal; the % refers to the signal ratio
#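 Read-out is the ratio of GFP to DsRed2 object intensity, acquired by 488 nm laser-scanning cytometry on HeLa lamin A-EGFP minigene reporter cells. Compound incubation 48 hrs at 37 °C in Opti-MEM with 2% FBS; DMSO 0.5% final.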
# Numbers stand for hits; i = inactive; ? = inconclusive; nt = no result given; [ ] = another dose, or the depositor's remark. Unless noted, calls come from the whole dose curve; as a rule, active = well fitted inhibition curve with a large enough effect (not every such curve was filed as active); inconclusive = small, poorly fitted or top-dose-only effect, or another doubt; inactive = no such curve, though single readings can be large or run the other way.
SMILES,HTT aggregate,ALDH1A1 block,JMJD2E inh,HTT ATP protect,HPGD inh,LMNA splice mod
O=C1C(Cl)=C(NC2CCc3ccccc32)C(=O)c2ncccc21 (centres undefined),nt,11µM,5µM,i,i,nt
CC(C)Cc1ccc(S(=O)(=O)Nc2cc3c(cc2N2CCOCC2)n(C)c(=O)c(=O)n3C)cc1,nt,nt,nt,nt,nt,i
CC(=O)c1ccc(N2CCN(c3ccc(NC(=O)c4cccs4)cc3C(=O)O)CC2)cc1,nt,nt,nt,nt,nt,i
O=C(CSc1ccc(-c2ccccn2)nn1)N1CCc2ccccc21,?,18µM,i,i,nt,?
C[n+]1cc[nH]c1SCC(=O)c1ccccc1,i,25.1µM,i,i,i,i
NC(=O)COC(=O)CNC(=O)c1ccc(Cl)cc1,i,2µM,i,i,i,i
COc1ccc2cc(C(=O)COC(=O)COc3ccc4c(C)cc(=O)oc4c3)ccc2c1,i,?,?,i[10 µM],?,i
CN1C(=O)OC2(C)CCc3ccccc3C12C (centres undefined),i,31.6µM,i,i,nt,i
CC(C)OC(=O)CC(=O)CSc1nc2c(c(-c3cccs3)c1C#N)CCC2,11.2µM,?,?,i[1.9 µM],i,i
Cc1ccc(-n2nnc3c(SCC(=O)NCc4ccco4)ncnc32)cc1,?,i,i,i[10 µM],?,i
Cc1nc2sc3c(c2c(=O)o1)CCC3,i,25µM,i,i[1.9 µM],20µM,i
COc1cccc(OCCCCCCN2CCOCC2)c1,i[9.22 µM],4µM,i,i,i,i
Cc1nc2sc(-c3ccccc3)cc2c(=O)n1N,i[9.22 µM],?,?,i[10 µM],nt,nt
O=C(CCS(=O)(=O)Cc1ccccc1)N1CCN(c2ccc([N+](=O)[O-])cc2)CC1,i,25.1µM,i,nt,nt,i
O=C(CN1C(=O)CCC1=O)Nc1nc(-c2ccc(Oc3ccccc3)cc2)cs1,i,i,i,i[10 µM],18µM,i
CN1C(=O)SC(Nc2ccccc2C(=O)O)C1=O (centres undefined),i,?,?,i,?,i
Cc1nnc2n1N=CC=C(c1ccccc1)S2,nt,i,i,15.8µM,i,?
COC(=O)c1cccc(N2C(=O)c3ccccc3S2(=O)=O)c1,i,i,i,i[10 µM],25µM,i
CCOc1cccc2sc(N(Cc3cccnc3)C(=O)c3ccco3)nc12,nt,nt,nt,nt,nt,i
N#C/C(=C\c1ccc(-c2ccc(S(=O)(=O)N3CCOCC3)cc2)o1)C(=O)NC1CC1,i,?,i,i[10 µM],14µM,i
CN(C)c1ncc2nc(-c3cc(F)cc(F)c3)c(=O)n(Cc3ccc(F)cc3)c2n1,nt,i,nt,i,nt,i
CC(=O)N1CCN(C2=NC(=O)C(=C3CCCCC3)S2)CC1,i,13µM,i,i[10 µM],i,i
N#C/C(=C\c1c[nH]c2ccccc12)C(=O)c1ccc(O)c(O)c1,nt,?,2.2µM,i[1.9 µM],3.5µM,?
O=C1C2ON(c3ccccc3)C(c3cccnc3)C2C(=O)N1Cc1ccccc1 (centres undefined),i,35µM,i,i,i,i
CCCc1cc(O)c2c(C)cc(=O)oc2c1,?,16µM,i,i[10 µM],i,i
SMILES,HTT aggregate,ALDH1A1 block,JMJD2E inh,HTT ATP protect,HPGD inh,LMNA splice mod
O=C(O)c1c(-c2nccc3ccccc23)[nH]c(-c2ccccc2)c1S(=O)(=O)O,nt,?,nt,i[10 µM],i,nt
Cc1cc2c(cc1S(=O)(=O)N(C)CC(=O)Nc1ccc(C#N)cc1)OCC(=O)N2,nt,nt,nt,nt,nt,i
Cn1c(=O)c2[nH]c(CCCCc3nc4c([nH]3)c(=O)n(C)c(=S)n4C)nc2n(C)c1=S,nt,i[13.5 µM],nt,i[10 µM],i,nt
COc1cc(/C=N/O)cc(Br)c1OCC(=O)NCc1ccccc1,i,?,i,nt,14µM,i
Cc1ccccc1C(=O)NNC(=S)NC(=O)c1ccccc1,i,14µM,i,nt,i,?
COc1ccc(CC(=O)Nc2ccc(-c3nnc(-c4ccccc4)o3)cc2)cc1OC,i,3.5µM,?,i[10 µM],?,i

# Bioassay records deposited in PubChem by National Center for Advancing Translational Sciences (NCATS).
